Measurements reported in PubChem BioAssay AID1159580 (chemical genetic matrix, 2015).
Several values for one entry are separate records, joined by “and”; a condition that tells them apart may be missing. Equal entries are not always repeated. Among all 5,500 compounds or so, about 2,000 (36%) were called active. Not shown: some 18% with an inconclusive outcome. No stated cut-off is given here; in the data, active means normalized growth mostly below about 0.91 (no sharp cut-off); inconclusive means no clear call, values can overlap the other calls; inactive means mostly above about 0.92. The list shows a part of the results.

Assay: chemical genetic growth profiling, strain panel (AID 1159580);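 further: tested at 20 µM; growth read once vehicle control cultures reached saturation at 30 °C; 1 = growth at the plate median or of vehicle wells; lower values mean less growth of the strain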
Conditions: growth OD

Measured: normalized growth

O=c1c(O)c(-c2ccc(O)c(O)c2)oc2cc(O)cc(O)c12
inactive: S. cerevisiae deletion strains, locus YKL009W, strain mrt4, active compounds read low 1.01 | S. cerevisiae deletion strains, locus YKL068W, active compounds read low 1.03 | S. cerevisiae deletion strains, locus YKL085W, strain MDH1 (second series), active compounds read low 1.06 | S. cerevisiae deletion strains, locus YKL085W, strain MDH1, active compounds read low 1.06 | S. cerevisiae deletion strains, locus YKL190W, strain CNB1, active compounds read low 0.97 | S. cerevisiae deletion strains, locus YKR001C, strain vps1, active compounds read low 0.94 | S. cerevisiae deletion strains, locus YKR026C, strain gcn3, active compounds read low 1 | S. cerevisiae deletion strains, locus YKR091W, strain srl3, active compounds read low 0.979 | S. cerevisiae deletion strains, locus YLL001W, strain dnm1, active compounds read low 0.941 | S. cerevisiae deletion strains, locus YLL026W, active compounds read low 0.982 | S. cerevisiae deletion strains, locus YLL041C, strain sdh2, active compounds read low 0.979 | S. cerevisiae deletion strains, locus YLR039C, strain RIC1, active compounds read low 0.872 | S. cerevisiae deletion strains, locus YLR058C, strain SHM2, active compounds read low 0.937 | S. cerevisiae deletion strains, locus YLR102C, strain apc9, active compounds read low 1.04 | S. cerevisiae deletion strains, locus YLR113W, strain HOG1, active compounds read low 0.98 | S. cerevisiae deletion strains, locus YLR262C, strain YPT6, active compounds read low 0.982 | S. cerevisiae deletion strains, locus YLR268W, strain sec22, active compounds read low 0.924 | S. cerevisiae deletion strains, locus YLR330W, strain CHS5, active compounds read low 0.991 | S. cerevisiae deletion strains, locus YLR371W, strain rom2, active compounds read low 0.969 | S. cerevisiae deletion strains, locus YLR384C, strain iki3, active compounds read low 0.951 | S. cerevisiae deletion strains, locus YML016C, strain PPZ1, active compounds read low 0.961 | S. cerevisiae deletion strains, locus YML032C, strain rad52, active compounds read low 1.04 | S. cerevisiae deletion strains, locus YML120C, strain ndi1, active compounds read low 0.98 | S. cerevisiae deletion strains, locus YML124C, strain tub3, active compounds read low 1.03 | S. cerevisiae deletion strains, locus YMR078C, strain ctf18, active compounds read low 1.03 | S. cerevisiae deletion strains, locus YMR125W, strain sto1, active compounds read low 1.02 | S. cerevisiae deletion strains, locus YMR129W, active compounds read low 0.955 | S. cerevisiae deletion strains, locus YMR205C, strain PFK2, active compounds read low 0.929 | S. cerevisiae deletion strains, locus YMR223W, strain ubp8, active compounds read low 0.928 | S. cerevisiae deletion strains, locus YMR231W, strain pep5, active compounds read low 0.953 | S. cerevisiae deletion strains, locus YMR263W, strain SAP30, active compounds read low 0.906 | S. cerevisiae deletion strains, locus YMR307W, strain GAS1, active compounds read low 0.683 and 1 | S. cerevisiae deletion strains, locus YNL067W, strain RPL9B, active compounds read low 0.913 | S. cerevisiae deletion strains, locus YNL128W, strain TEP1, active compounds read low 0.964 and 0.995 | S. cerevisiae deletion strains, locus YNL153C, strain GIM3, active compounds read low 0.875 and 0.922 | S. cerevisiae deletion strains, locus YNL175C, strain NOP13, active compounds read low 1.01 | S. cerevisiae deletion strains, locus YNL183C, strain NPR1, active compounds read low 0.928 | S. cerevisiae deletion strains, locus YNL197C, strain WHI3, active compounds read low 1.01 | S. cerevisiae deletion strains, locus YNL224C, strain SQS1, active compounds read low 1.02 | S. cerevisiae deletion strains, locus YNL248C, strain rpa49, active compounds read low 0.948 | S. cerevisiae deletion strains, locus YNL250W, strain rad50, active compounds read low 1.02 | S. cerevisiae deletion strains, locus YNL271C, strain bni1, active compounds read low 1.02 | S. cerevisiae deletion strains, locus YNL298W, strain CLA4, active compounds read low 1.01 | S. cerevisiae deletion strains, locus YNL307C, strain MCK1, active compounds read low 0.948 | S. cerevisiae deletion strains, locus YNL322C, strain KRE1 (second series), active compounds read low 0.941 | S. cerevisiae deletion strains, locus YNL322C, strain KRE1, active compounds read low 0.929 | S. cerevisiae deletion strains, locus YNR049C, strain mso1, active compounds read low 0.967 | S. cerevisiae deletion strains, locus YNR052C, strain pop2, active compounds read low 1 | S. cerevisiae deletion strains, locus YOL006C, strain TOP1, active compounds read low 0.616 | S. cerevisiae deletion strains, locus YOL012C, strain htz1 0.39 | S. cerevisiae deletion strains, locus YOL147C, strain pex11, active compounds read low 1.03 | S. cerevisiae deletion strains, locus YOR001W, strain rrp6, active compounds read low 0.925 | S. cerevisiae deletion strains, locus YOR061W, strain CKA2, active compounds read low 0.939 | S. cerevisiae deletion strains, locus YOR069W, strain VPS5, active compounds read low 0.974 | S. cerevisiae deletion strains, locus YOR080W, strain dia2, active compounds read low 0.925 | S. cerevisiae deletion strains, locus YOR083W, strain WHI5 (second series), active compounds read low 0.994 | S. cerevisiae deletion strains, locus YOR136W, strain idh2, active compounds read low 1.01 | S. cerevisiae deletion strains, locus YOR144C, strain elg1, active compounds read low 1.03 | S. cerevisiae deletion strains, locus YOR184W, strain ser1, active compounds read low 0.92 | S. cerevisiae deletion strains, locus YOR231W, strain MKK1, active compounds read low 0.991 | S. cerevisiae deletion strains, locus YOR265W, strain rbl2, active compounds read low 0.963 | S. cerevisiae deletion strains, locus YOR290C, strain snf2, active compounds read low 0.888 | S. cerevisiae deletion strains, locus YOR316C, strain cot1, active compounds read low 1.04 | S. cerevisiae deletion strains, locus YPL055C, strain LGE1, active compounds read low 0.86 and 1 | S. cerevisiae deletion strains, locus YPL078C, strain atp4, active compounds read low 0.927 | S. cerevisiae deletion strains, locus YPL240C, strain hsp82, active compounds read low 0.936 | S. cerevisiae deletion strains, locus YPL241C, strain CIN2, active compounds read low 0.987 | S. cerevisiae deletion strains, locus YPL256C, strain CLN2, active compounds read low 0.982 | S. cerevisiae deletion strains, locus YPR119W, strain clb2, active compounds read low 1.05 | S. cerevisiae deletion strains, locus YPR141C, strain kar3, active compounds read low 1.01 | S. cerevisiae deletion strains, locus YPR163C, strain tif3, active compounds read low 1.03 | S. cerevisiae deletion strains, locus YPR167C, strain met16, active compounds read low 1.02 | S. cerevisiae deletion strains, strain wtn01, active compounds read low 0.931 | S. cerevisiae strains, strain wild type, active compounds read low 0.912
active: S. cerevisiae deletion strains, locus YKL160W, strain elf1, active compounds read low 0.87 | S. cerevisiae deletion strains, locus YLR027C, strain aat2, active compounds read low 0.893 | S. cerevisiae deletion strains, locus YLR221C, strain rsa3, active compounds read low 0.906 | S. cerevisiae deletion strains, locus YLR258W, strain gsy2, active compounds read low 0.878 | S. cerevisiae deletion strains, locus YLR262C, strain YPT6 (second series), active compounds read low 0.779 | S. cerevisiae deletion strains, locus YLR320W, strain mms22, active compounds read low 0.869 | S. cerevisiae deletion strains, locus YLR342W, strain FKS1 (second series), active compounds read low 0.719 | S. cerevisiae deletion strains, locus YLR342W, strain FKS1, active compounds read low 0.8 | S. cerevisiae deletion strains, locus YLR357W, strain rsc2, active compounds read low 0.713 | S. cerevisiae deletion strains, locus YLR370C, strain arc18, active compounds read low 0.859 | S. cerevisiae deletion strains, locus YLR418C, strain cdc73, active compounds read low 0.775 | S. cerevisiae deletion strains, locus YMR058W, strain fet3, active compounds read low 0.882 | S. cerevisiae deletion strains, locus YNL071W, strain lat1, active compounds read low 0.848 | S. cerevisiae deletion strains, locus YNL209W, strain ssb2, active compounds read low 0.636 | S. cerevisiae deletion strains, locus YNL233W, strain BNI4, active compounds read low 0.859 | S. cerevisiae deletion strains, locus YOR070C, strain gyp1, active compounds read low 0.885 | S. cerevisiae deletion strains, locus YOR083W, strain WHI5, active compounds read low 0.808 | S. cerevisiae deletion strains, locus YOR106W, strain vam3, active compounds read low 0.653 | S. cerevisiae deletion strains, locus YOR270C, strain vph1, active compounds read low 0.749 | S. cerevisiae deletion strains, locus YPL051W, strain arl3, active compounds read low 0.814 | S. cerevisiae deletion strains, locus YPL106C, strain sse1, active compounds read low 0.783
